For 40 compounds, Potency and activation results are on record in PubChem BioAssay (Tox21).

The structures appear in SMILES notation. A number with no mark means an inactive call. Entries that show only a call come without a potency. Activity calls are given as the source filed them. The call rests on the fitted dose curve.

Chain of Muscarinic acetylcholine receptor M1 (Homo sapiens) (P11229 whole entry, looked up): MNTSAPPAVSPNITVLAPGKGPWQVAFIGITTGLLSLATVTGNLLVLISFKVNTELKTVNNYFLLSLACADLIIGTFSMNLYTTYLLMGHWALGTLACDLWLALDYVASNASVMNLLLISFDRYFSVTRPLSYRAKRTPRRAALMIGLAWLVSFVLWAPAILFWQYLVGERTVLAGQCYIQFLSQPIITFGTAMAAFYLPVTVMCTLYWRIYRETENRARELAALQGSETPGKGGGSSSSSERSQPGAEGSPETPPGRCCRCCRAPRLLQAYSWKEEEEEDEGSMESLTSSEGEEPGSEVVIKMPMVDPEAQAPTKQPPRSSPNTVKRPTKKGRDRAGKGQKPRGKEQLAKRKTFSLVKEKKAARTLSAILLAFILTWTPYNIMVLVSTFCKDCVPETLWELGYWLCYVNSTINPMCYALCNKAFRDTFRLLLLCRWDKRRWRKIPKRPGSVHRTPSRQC

For this test, the target named is Muscarinic acetylcholine receptor M1 (Homo sapiens) (UniProt P11229). Description: Cholinergic receptor muscarinic 1 (CHRM1) small molecule agonists, cell-based qHTS assay (AID 1963589). Further: nearly all actives have a fitted effect of over 35% in size. The following applies: CHRM1-CHO cells, agonist mode, calcium flux fluorescence; series mostly up to 76.8 µM. From the text:
National Center for Advancing Translational Sciences [NCATS]
Division of Preclinical Innovation [DPI]
U.S. Environmental Protection Agency [EPA]
National Institutes of Environmental Health Sciences [NIEHS]
National Toxicology Program [NTP]
U.S. Food and Drug Administration [FDA]
The CHRM1 is a muscarinic receptor. This receptor plays a crucial role in learning and memory processes and has long been identified as a promising therapeutic target for the improvement of cognitive decline in Alzheimer's disease (AD). The CHRM1-CHO cell line stably expressing human muscarinic acetylcholine receptor M1 (CHRM1) can be used for screening agonists and antagonists of interactions between CHRM1 and its ligands. The CHRM1-CHO Calcium Flux Assay is a homogeneous fluorescence-based assay for detecting the intracellular calcium level using FDSS kinetic plate reader system.
CHRM1-CHO cells were dispensed at 1000 cells/3uL/well in 1536-well black-clear bottom plates using a Multidrop Dispenser. After the assay plates were incubated at a 37 C/5% CO2 incubator for 18 h, 3 uL of Dye Loading Buffer was transferred to the assay plate by a Flying Reagent Dispenser. The assay plates were incubated at 37 C for 1h. For agonist mode, 23 nL of compounds dissolved in DMSO, positive controls or DMSO only was transferred to the assay plate by a pin tool. […] Each test compound was measured at 15 concentrations in three independent runs.
(In general: In qHTS, concentration-response curves come from the screen itself.)
In the case of `ONc1ccccc1`, the Potency entry is “inactive”.
On to `CCCCCCCCCCCCCCCCCl`, for which the activation was -0.468% [at 15.8 µM].
On to `COCCOCCOCCOC`, for which the Potency result is “inactive”.
`COc1ccccc1Oc1c(NS(=O)(=O)c2ccc(C(C)(C)C)cc2)nc(-c2ncccn2)nc1OCCO`: the Potency result was “inactive”.
In the case of `C=CC(=O)OCCOCCOCC`, the Potency entry was “inactive”.
Regarding `CC1=NN(c2ccc(C(=O)O)cc2)C(=O)C1`, the Potency result is “inactive”.
Turning to `CCOC(=O)CC1(C)OCC(C)O1` (stereo not given), the Potency result was “inactive”.
Still for that read-out and setting: in the case of `CCCCCCn1c(=O)c2c(ncn2C)n(C)c1=O` it was “inactive”; in that of `CO[Si](CCC1CCC2OC2C1)(OC)OC` (stereo not given), “inactive”; in that of `CCc1ccc(O)c(OC)c1`, “inactive”.
`CCCCCCCC[Si](OCC)(OCC)OCC`: the Potency entry is “inactive”.
For the compound `S=c1[nH][nH]c(=S)s1`, the Potency result was “inactive”.
Take `OCC(O)c1ccccc1` (stereo not given): the Potency entry was “inactive”.
Still for that read-out and setting: in the case of `C=C(C)C(=O)OCC[N+](C)(C)C` it was “inactive”.
Regarding `CCCCCCCCOCCCN`, the Potency entry was “inactive”.
For the compound `Cc1[nH]c(=O)c(C#N)cc1-c1ccc2nccn2c1`, the Potency entry is “inactive”.
In the case of `O=CN1CCCCC1`, the Potency result is “inactive”.
Take `CCC=O`: the Potency entry is “inactive”.
On to `CC(=O)OC1CCCCC1`, for which the Potency entry was “inactive”.
`Nc1nc(CC(=O)O)cs1`: the Potency entry is “inactive”.
For `CC(N)CCCC(C)(C)O` (stereo not given), the Potency result was “inactive”.
Consider `[O-][n+]1cccc(/C(Cl)=N/OC[C@@H](O)CN2CCCCC2)c1`, for which the Potency entry was “inactive”.
Same read-out and setting: in the case of `NC(=O)C(=O)N/N=C/c1ccc([N+](=O)[O-])o1` it was “inactive”; in that of `CCOc1ccccc1O`, “inactive”; in that of `Cc1c(C(C)C)c(=O)n(-c2ccccc2)n1C`, “inactive”.
In the case of `[O-][n+]1cccc(CO)c1`, the Potency entry was “inactive”.
`O=C(CCCl)NCc1ccccc1`: the Potency result is “inactive”.
On the same count and under the same terms, in the case of `CSc1nc(NC2CC2)nc(NC(C)(C)C)n1` it was “inactive”; in that of `c1ccc(C(O[C@H]2CCCN(CCc3ccc4c(c3)OCO4)C2)c2ccccc2)cc1`, “inactive”; in that of `CN1CN(C)CN(C)C1`, “inactive”.
Same read-out and setting: in the case of `COc1cccc(O)c1` it was “inactive”.
For the compound `c1cc(N(CC2CO2)CC2CO2)ccc1Cc1ccc(N(CC2CO2)CC2CO2)cc1` (stereo not given), the Potency result was “inactive”.
Consider `O=C(CCN1CCC(c2ccccc2)C1)c1ccc2c(c1)OCCO2` (stereo not given), for which the Potency result is “inactive”.
For `Cc1cc(CCCOc2c(C)cc(-c3noc(C(F)(F)F)n3)cc2C)on1`, the Potency result was “inactive”.
On to `Oc1ccccc1C=NCc1ccccc1`, for which the Potency result is “inactive”.
For `CC(C)Nc1nc(N)nc(Cl)n1`, the Potency entry is “inactive”.
Turning to `c1ccc(CNCCNCc2ccccc2)cc1`, the Potency entry was “inactive”.
As to `CCOC(=N)CC(=O)OCC`, the Potency entry is “inactive”.
Regarding `Cc1ccccc1C#N`, the Potency entry was “inactive”.
For the compound `CCCCCCCCCC=O`, the Potency entry is “inactive”.
